These results are taken from PubChem BioAssay (NCATS).

The target of test [1] is Cellular tumor antigen p53 (Homo sapiens) (UniProt P04637). The experiment in a line: Primary qHTS for small molecule compounds that upregulate eGFP-tagged delta133p53alpha (in N-terminal) cells. (AID 2060322). Also: nearly all actives have a fitted effect of over 75% in size. Also: potency is read from the fitted curve at half-maximal effect.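 As to activation: cells pre-induced with doxycycline then dosed without doxycycline; series mostly up to about 56 µM; 0% = DMSO vehicle and 100% = reference activator.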 As to conditions: NCI-H358 eGFP-delta133p53alpha fluorescence, 24 h; activation: stronger effect = higher value. In a few lines:
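NCI-H358 cells pre-induced 24 h with 10 ng/ml doxycycline for eGFP-delta133p53alpha, plated dox-free and exposed 24 h at 37C to titrated compounds. Fixed, Hoechst-stained; gated GFP peak intensity by laser scanning cytometry, normalized to DMSO (0%) and 57.5 uM 5-azacytidine (100%).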

For test [2], the target named is Aldehyde dehydrogenase, mitochondrial (Homo sapiens) (UniProt P05091). The test is described as follows: qHTS for Inhibitors of the Aldehyde Dehydrogenase Family (ALDH2) Primary screen (AID 2061308).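 Also: plate controls were vehicle for no effect and reference inhibitor for full effect; nearly all actives have a fitted effect of over 55% in size.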
Test [3] concerns the target Retinaldehyde dehydrogenase 3 (Homo sapiens) (UniProt P47895). The test is described as follows: qHTS for Inhibitors of the Aldehyde Dehydrogenase Family (ALDH1A3) Validation screen (AID 2061312). Also: % is scaled to controls: 0 for no effect and ±100 for the full control effect; nearly all actives have a fitted effect of over 45% in size.
Test [4] has the same target. The experiment in a line: qHTS for Inhibitors of the Aldehyde Dehydrogenase Family (ALDH1A3) Primary screen (AID 2061315).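 Also: plate controls were DMSO vehicle for no effect and reference inhibitor for full effect.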

“And” between values parts separate entries of the source, which are not always exact repeats. Equal entries are not always repeated. Records with an inconclusive call do not appear. Unmarked numbers belong to inactive results. The source made the active and inactive calls. Calls follow the shape of the dose curve; as a rule, active = well fitted curve in the direction sought with a large enough effect; inconclusive = small, poorly fitted or top-dose-only effect, or another doubt; inactive = no such curve, though single readings can be large; an effect the other way counts as inactive or inconclusive.

Chain of Cellular tumor antigen p53 (Homo sapiens) (P04637 whole entry, looked up): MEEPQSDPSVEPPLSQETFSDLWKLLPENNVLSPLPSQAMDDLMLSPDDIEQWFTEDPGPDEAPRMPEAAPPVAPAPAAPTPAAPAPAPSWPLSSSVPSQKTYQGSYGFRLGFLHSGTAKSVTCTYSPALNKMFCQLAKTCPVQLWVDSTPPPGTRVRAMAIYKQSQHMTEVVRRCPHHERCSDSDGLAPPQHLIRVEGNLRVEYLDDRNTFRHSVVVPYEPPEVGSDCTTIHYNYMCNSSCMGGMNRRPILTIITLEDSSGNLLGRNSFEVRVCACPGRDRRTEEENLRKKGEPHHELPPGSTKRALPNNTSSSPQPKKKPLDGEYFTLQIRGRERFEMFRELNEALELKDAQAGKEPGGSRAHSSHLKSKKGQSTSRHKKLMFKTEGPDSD

As for `O=C(NCc1ccc(OC(F)(F)F)cc1)C1c2ccccc2C(=O)N1C1CCOCC1` (stereo not given), in test [1], the activation was -5.73%. The Potency result in test [2], in test [3] and in test [4] was “inactive” in each case.
In the case of `O=C(NCCCN1CCOCC1)c1cnn2c(-c3ccccc3)cc(-c3ccccc3)nc12`, the activation in test [1] was -6.68%. In addition, the Potency result in test [2], in test [3] and in test [4] was “inactive” throughout.
In the case of `COc1ccc(N2CCOCC2)c2sc(NC(=O)N3CCC(C)(O)CC3)nc12`, the activation in test [1] is -5.25%. Besides, the Potency entry in test [2], in test [3] and in test [4] was “inactive” in each case.
For `C=C1CCN([C@H](C)[C@](O)(Cn2cncn2)c2ccc(F)cc2F)CC1`, the activation in test [1] is -19.1%. Besides, the Potency result in test [2], in test [3] and in test [4] was “inactive” in each case.
For the compound `C#CCN(Cc1cc2c(=O)[nH]c(C)nc2cc1Br)c1ccc(C(=O)NCc2cccnc2)cc1`, the activation in test [1] is -5.73%. The Potency entry in test [2], in test [3] and in test [4] was “inactive” each time.
As for `COc1ccc(C(=O)Nc2c(Cl)cncc2Cl)cc1OC1CCCC1`, in test [1], the activation was 0%. For the same compound, the Potency result in test [2], in test [3] and in test [4] was “inactive” in each case.
For the compound `CC(C)C[C@@H](C(=O)N[C@@H](Cc1ccc(OCc2ccccc2)cc1)C(=O)NC(C)(C)C)N(C)Cc1ccc(C(C)(C)C)cc1`, in test [1], the activation was -1.91%. Besides, the Potency result in test [2], in test [3] and in test [4] was “inactive” throughout.
As for `O=C(Nc1ccccc1)c1ccc(Nc2nnc(-c3ccc(O)cc3)c3ccccc23)cc1`, the activation in test [1] was 2.39%. The Potency result in test [2], in test [3] and in test [4] was “inactive” in each case.
Consider `COc1c(F)cccc1C(=O)N1C[C@@H](C)CC[C@H]1CNc1ccc(Br)cn1`, for which the activation in test [1] was -8.59%. In addition, the Potency entry in test [2], in test [3] and in test [4] was “inactive” in each case.
As to `O=C(NS(=O)(=O)c1ccc(Br)s1)c1ccc(Cl)cc1Cl`, in test [1], the activation was -12.4%. Besides, the Potency result in test [2], in test [3] and in test [4] was “inactive” in each case.
Consider `COc1ccc(NC(=O)c2ccc(-c3ccc(-c4nnc(C)o4)cc3C)cc2)cc1N1CCN(C)CC1`, for which, in test [1], the activation is -6.21%. In addition, the Potency result in test [2], in test [3] and in test [4] was “inactive” each time.
Turning to `CCOC(=O)COc1ccc2c(c1)C[C@@H](NC[C@H](O)c1cccc(Cl)c1)CC2`, the activation in test [1] was 11.9%. Also, the Potency result in test [2], in test [3] and in test [4] was “inactive” each time.
As to `OCC(O)CN1CCN(c2ccccc2)CC1` (stereo not given), in test [1], the activation is -0.837% and 0.955%. The Potency result in test [2], in test [3] and in test [4] was “inactive” each time.
For the compound `CCNC(=O)[C@H]1O[C@H](n2cnc3c(NCC(c4ccccc4)c4ccccc4)nc(C(=O)NCCNC(=O)NC4CCN(c5ccccn5)CC4)nc32)[C@H](O)[C@@H]1O`, the activation in test [1] is -9.55%. The Potency entry in test [2], in test [3] and in test [4] was “inactive” throughout.
On to `NC1=NC2(c3cc(NC(=O)c4ccc(F)cn4)ccc3F)COCC2CS1` (stereo not given), for which the activation in test [1] is -6.68%. For the same compound, the Potency result in test [2], in test [3] and in test [4] was “inactive” in each case.
Consider `CC[N+]1(C/C2=C/CCCCCC2)CCC(NC(=O)C2c3cc(Cl)ccc3Oc3ccc(Cl)cc32)CC1` (stereo not given), for which the activation in test [1] was 28.6%. Also, the Potency entry in test [2], in test [3] and in test [4] was “inactive” in each case.
In the case of `COc1ccc(N2CCN(CCCNC(=O)Cn3c(=O)c4cccn4c4c(C)ccnc43)CC2)cc1`, the activation in test [1] is 0.477%. The Potency result in test [2], in test [3] and in test [4] was “inactive” throughout.
For the compound `O=C(O)CC1CCC(c2ccc(NC(=O)c3nnc(Nc4ccc(F)c(F)c4)o3)cc2)CC1` (stereo not given), in test [1], the activation is -0.955%. Besides, the Potency result in test [2], in test [3] and in test [4] was “inactive” throughout.
As for `CCc1ccc(-c2nc(CSCC(=O)NCCc3ccccc3)c(C)o2)cc1`, the activation in test [1] is -12.9%. Further, the Potency entry in test [2], in test [3] and in test [4] was “inactive” each time.
Consider `CC1(C)C(=O)C(C)(C)c2cc(C(=O)Nc3ccc(C(=O)O)cc3)ccc21`, for which the activation in test [1] is -2.39%. For the same compound, the Potency result in test [2], in test [3] and in test [4] was “inactive” throughout.
As to `CC(=O)Nc1cccc(Nc2ncnc(N3CCC(OCc4ccc(OC(F)(F)F)cc4)CC3)n2)c1C`, the activation in test [1] is -6.21%. In addition, the Potency entry in test [2], in test [3] and in test [4] was “inactive” in each case.
Take `O=C(O)[C@H](Cc1ccccc1)Oc1ccc(-c2ccccc2)cc1`: the activation in test [1] was -3.34%. Besides, the Potency result in test [2], in test [3] and in test [4] was “inactive” in each case.
For the compound `Cc1noc(C)c1-c1cc(O)cc(C(O)c2ccccc2)c1` (stereo not given), the activation in test [1] was 10.1%. Besides, the Potency result in test [2], in test [3] and in test [4] was “inactive” in each case.
Turning to `CCn1c(=O)n([C@H]2CCCN(c3nccc(-c4cc5ccccc5o4)n3)C2)c2ccccc21`, the activation in test [1] was -7.16%. In addition, the Potency entry in test [2], in test [3] and in test [4] was “inactive” throughout.
As to `O=c1[nH]c(=O)n([C@H]2CCCO2)cc1F`, the activation in test [1] is -9.6% and 3.34%. Besides, the Potency entry in test [2], in test [3] and in test [4] was “inactive” throughout.
In the case of `COc1ccc2[nH]c3c(-c4cccc5ccccc45)nccc3c2c1`, the Potency in test [1] is 26.9 µM (active). Moreover, the Potency result in test [2], in test [3] and in test [4] was “inactive” throughout.
Regarding `CN[C@@H]1[C@@H](O)[C@@H](O[C@@H]2[C@@H](O)[C@H](O[C@H]3O[C@@H]([C@@H](C)NC)CC[C@H]3N)[C@@H](N)C[C@H]2N)OC[C@]1(C)O`, in test [1], the activation was -8.59%. The Potency result in test [2], in test [3] and in test [4] was “inactive” each time.
Regarding `O=C(O)Cc1ccc2oc(-c3ccc(NC(=O)/C=C/c4ccc(Br)cc4)c(F)c3)nc2c1`, in test [1], the activation was 25.8%. In addition, the Potency result in test [2], in test [3] and in test [4] was “inactive” in each case.
For `CC(C)CCNC(=O)c1ccc2c(c1)nc(Nc1n[nH]c3ccc(-c4ccccc4OC(F)(F)F)cc13)n2C1CCC(O)CC1` (stereo not given), the activation in test [1] is 6.21%. In addition, the Potency result in test [2], in test [3] and in test [4] was “inactive” throughout.
Turning to `CC(F)(F)CN1CCOc2c(nn(-c3ccccc3Cl)c2-c2ccc(Cl)cc2)C1=O`, the activation in test [1] was 10%. The Potency result in test [2], in test [3] and in test [4] was “inactive” each time.
